Screening results from PubChem BioAssay.
Sampled rows, rich in hits. Any-hit rate of the full collection: about 0.98%.
Rv3671c protease – Rv3671c (M. tuberculosis) protease inhibition; inhibition, % at 5.96 µM; 320,000 tested, 0.048% active; AID 2606; in the data active = inhibition above about 38%;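 also: extracellular domain of Rv3671c used as enzyme; 0% = enzyme with DMSO and 100% = no enzyme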
PfHsp40 rescue – compounds rescuing yeast from Plasmodium falciparum HSP40 toxicity; growth rescue, % at 12.5 µM; AID 504582; S. cerevisiae expressing PfHsp40, growth rescue, ATP luminescence; 340,000 tested, 0.68% active; in the data active = growth rescue above about 28%, passing the limit was not always enough; inconclusive = no clear call, values can overlap the other calls;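 also: yeast W303a lacking pdr1 and pdr3 grown in galactose medium; growth measured after three days at 30 °C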
FadD28 FP inh – blocks FadD28 binding to the bisubstrate probe; fluorescence polarization; inhibition, % at 12.5 µM; 360,000 tested, 0.22% active; AID 588549; in the data active = inhibition above about 8.5%, passing the limit was not always enough; inconclusive = no clear call, values can overlap the other calls
Yp Topo-I inh – inhibitors of Yersinia pestis topoisomerase I | AID 504884 | activity, % at 10 µM | 360,000 tested, 0.064% active | Y. pestis Topo-I cleavage product accumulation, plate reader; in the data active = activity above about 50%, passing the limit was not always enough; inconclusive = no clear call, values can overlap the other calls
Mtb UGM inh – blocks M. tuberculosis UGM enzyme | purified UGM, fluorescence polarization probe displacement | AID 504406 | 320,000 tested, 0.06% active | inhibition, % at 10 µM; in the data active = inhibition above about 10%, passing the limit was not always enough; inconclusive = no clear call, values can overlap the other calls
Target sequence (P9WIQ1 whole entry, looked up): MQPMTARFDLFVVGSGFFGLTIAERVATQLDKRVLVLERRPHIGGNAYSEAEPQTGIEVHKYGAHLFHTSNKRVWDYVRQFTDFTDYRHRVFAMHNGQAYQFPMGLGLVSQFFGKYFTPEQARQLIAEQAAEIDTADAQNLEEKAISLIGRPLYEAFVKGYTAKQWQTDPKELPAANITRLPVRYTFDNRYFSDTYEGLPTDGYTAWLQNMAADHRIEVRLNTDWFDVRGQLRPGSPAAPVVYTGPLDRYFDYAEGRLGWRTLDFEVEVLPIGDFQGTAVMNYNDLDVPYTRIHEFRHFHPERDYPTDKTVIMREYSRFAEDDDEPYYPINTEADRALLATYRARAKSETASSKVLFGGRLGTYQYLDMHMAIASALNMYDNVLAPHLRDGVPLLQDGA
Mtb betalactam – beta-lactam sensitization of Mtb H37Rv; M. tuberculosis H37Rv growth with meropenem, percent inhibition; inhibition, % at 25 µM; 330,000 tested, 0.27% active; call rule not given here;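 also: growth measured after seven days incubation then overnight dye step; 0% = bacteria only wells and 100% = bacteria with antibiotic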
The depositor's hits bear a star; ? = inconclusive; . = not tested or not shown.

SMILES | Rv3671c protease | PfHsp40 rescue | FadD28 FP inh | Yp Topo-I inh | Mtb UGM inh | Mtb betalactam
CN=C(Nc1ccc(C)c(C)c1)SC1CC(=O)N(c2ccc(OC)cc2)C1=O (configuration not stated) | -5 | 3 | 0 | 9 | 1 | 0
CC1(C(=O)NS(=O)(=O)Cc2ccccc2C(F)(F)F)CCN1C(=O)c1ccccc1 (configuration not stated) | . | . | -1 | -4 | . | .
OC(Cn1ccnc1)c1ccc(Cl)cc1Cl (configuration not stated) | 8 | -1 | -1 | 5 | -1 | -5
CC(Nc1ccc(Br)cc1)C(=O)NC(=O)NC1CCCCC1 (configuration not stated) | . | . | -1 | 6 | . | .
c1ccc2c(c1)c1c(c3ccccc32)CN2CCCC2C1 (configuration not stated) | . | 76* | -5 | -4 | . | .
CCc1cccc2c(C(=O)CN3C(=O)NC4(CCCCC4)C3=O)c[nH]c12 | -5 | -1 | 13* | -10 | 4 | 4
Cc1ccc(C(=O)NNC(=O)c2cccc(S(=O)(=O)N3CCOCC3)c2)cc1 | -6 | -2 | 0 | 8 | 6 | -3
O=C(NN1C(=O)/C(=C\c2ccc(O)c([N+](=O)[O-])c2)SC1=S)c1ccccc1Cl | 5 | -1 | 15* | -1 | 2 | 58
O=C(CC1CC2CCC1C2)Nc1nc(-c2ccccn2)cs1 (configuration not stated) | -3 | 438* | -3 | 2 | 2 | 87
COc1ccc(C(O)c2ncc(-c3ccccc3)[nH]2)cc1F (configuration not stated) | . | . | 0 | 10 | . | .
N#Cc1c(-c2ccc(Cl)cc2)n(O)c2ccccc12 | . | 284* | ? | -6 | . | .
COc1cc2c(c(OC)c1OC)-c1ccc(O)c(=O)cc1[C@@H](NC(C)=O)CC2 | 11 | 325* | 0 | -2 | 5 | 3
Cc1cc(Br)cn2c(Cc3ccsc3)c(-c3ccco3)nc12 | . | . | -1 | . | . | .
Cc1ccc(CONC(=O)c2ccc([N+](=O)[O-])cc2)cc1 | -4 | 38* | 1 | 3 | 0 | 5
O=C(O)CCN1C(=O)/C(=C\c2ccc(-c3nc4ccccc4s3)o2)SC1=S | -4 | -1 | 20* | 26 | -1 | 16
CC(C)CN(C(=O)c1cccc(S(=O)(=O)N2CCN(Cc3ccccc3)CC2)c1)C1CCS(=O)(=O)C1 (configuration not stated) | -9 | 347* | -1 | 34 | 0 | -9
Nc1c(C(=O)NC2CC2)sc2nc3c(c(-c4ccco4)c12)CC/C3=C/c1ccco1 | 11 | -1 | 18* | -32 | -2 | 0
Oc1ccccc1C1SC(c2ccccc2O)SC(c2ccccc2O)S1 (configuration not stated) | . | 32* | -3 | -24 | . | .
CCOc1cc(C2C(C(=O)c3ccc(C)o3)=C(O)C(=O)N2CCc2ccccc2)ccc1O (configuration not stated) | -3 | 77* | 0 | 11 | 3 | 2
CC1=C/C(=C\c2ccc(Br)o2)C(=O)O1 | -2 | 0 | -1 | -1 | 3 | -1
COc1ccc(Cl)cc1C(=O)Nn1c(-c2cccs2)nc2ccccc2c1=O | -6 | -1 | 12* | 4 | 0 | 0
Cc1cc(C)nc(SCc2ccc(C(=O)N/N=C/c3cccc(O)c3O)cc2)n1 | -7 | 126* | -8 | 6 | 1 | 8
O=C(/C=C/c1ccc(Br)cc1)NC(=S)NNC(=O)c1ccco1 | 3 | ? | 0 | -3 | -1 | 16
COC(=O)C[C@H]1C[C@H]2c3cc(NC(=O)C4CCOCC4)ccc3O[C@H]2[C@H](CO)O1 | . | . | -2 | -1 | . | .
CCOC(=O)Nc1cccc(Nc2ccccc2)c1 | -6 | 0 | -1 | -4 | 1 | -19
SMILES | Rv3671c protease | PfHsp40 rescue | FadD28 FP inh | Yp Topo-I inh | Mtb UGM inh | Mtb betalactam
CCC(C)NC(=O)C1CCC(CNS(=O)(=O)c2cccc3nsnc23)CC1 (configuration not stated) | -10 | 0 | 1 | 7 | 2 | -3
O=C(N/N=C\c1cccc([N+](=O)[O-])c1O)C1COc2ccccc2O1 (configuration not stated) | 6 | 42* | -1 | 1 | 2 | 1
C[C@@H]1c2ccccc2N2C[C@H](Cc3ccc(C(=O)c4ccccc4)cc3)C[C@@H]12 | . | . | -5 | 36 | . | .
Cc1nc(S/C(=C\c2ccc(-c3ccc(C(=O)O)c(Cl)c3)o2)C(=O)O)n[nH]1 | . | -1 | 20* | -18 | . | .
CC1CC(C)C(=NNC(N)=O)C(C(O)CC2CCC(=O)NC2=O)C1 (configuration not stated) | . | 33* | . | -3 | . | .
O=C(c1ccc([N+](=O)[O-])cc1)N(Cc1ccc(Cl)cc1Cl)N1C(=O)CCCC1=O | 2 | 3 | 0 | 0 | 1 | -6
